Source: PubChem BioAssay (The Scripps Research Institute Molecular Screening Center)
NR2F2 inh = inhibitors of human COUP-TFII (NR2F2) | 370,000 compounds, 0.7% hits | HEK293T NGFI-A luciferase reporter, luminescence | AID 686940 | inhibition, % at 8.6 µM;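 active = inhibition above a per-plate cutoff, mean inhibition of test wells between control levels plus 3 SD, cut at about 38% in these data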;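 also: cells cotransfected with COUP-TFII expression vector driving the NGFI-A reporter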
SRC1 inh = inhibitors of human steroid receptor coactivator 1 (SRC1). HEK293 GAL4-SRC1 luciferase reporter, luminescence. inhibition, % at 3.6 µM. 360,000 compounds, 0.12% hits. AID 588354;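 active = inhibition above the campaign mean plus 3 SD, with each screening campaign given its own cutoff, cut at about 60% in these data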
NCOA2 inhibitor = inhibits human steroid receptor coactivator 2. 370,000 compounds, 0.17% hits. inhibition, % at 9 µM. AID 651957. Q15596. HEK293 GAL4-SRC2 luciferase reporter, luminescence;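 active = inhibition above the mean inhibition of all tested compounds plus 3 SD, set per campaign, cut at about 52% in these data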
Target sequence (Q15596 whole entry, looked up, the tested form may be a part): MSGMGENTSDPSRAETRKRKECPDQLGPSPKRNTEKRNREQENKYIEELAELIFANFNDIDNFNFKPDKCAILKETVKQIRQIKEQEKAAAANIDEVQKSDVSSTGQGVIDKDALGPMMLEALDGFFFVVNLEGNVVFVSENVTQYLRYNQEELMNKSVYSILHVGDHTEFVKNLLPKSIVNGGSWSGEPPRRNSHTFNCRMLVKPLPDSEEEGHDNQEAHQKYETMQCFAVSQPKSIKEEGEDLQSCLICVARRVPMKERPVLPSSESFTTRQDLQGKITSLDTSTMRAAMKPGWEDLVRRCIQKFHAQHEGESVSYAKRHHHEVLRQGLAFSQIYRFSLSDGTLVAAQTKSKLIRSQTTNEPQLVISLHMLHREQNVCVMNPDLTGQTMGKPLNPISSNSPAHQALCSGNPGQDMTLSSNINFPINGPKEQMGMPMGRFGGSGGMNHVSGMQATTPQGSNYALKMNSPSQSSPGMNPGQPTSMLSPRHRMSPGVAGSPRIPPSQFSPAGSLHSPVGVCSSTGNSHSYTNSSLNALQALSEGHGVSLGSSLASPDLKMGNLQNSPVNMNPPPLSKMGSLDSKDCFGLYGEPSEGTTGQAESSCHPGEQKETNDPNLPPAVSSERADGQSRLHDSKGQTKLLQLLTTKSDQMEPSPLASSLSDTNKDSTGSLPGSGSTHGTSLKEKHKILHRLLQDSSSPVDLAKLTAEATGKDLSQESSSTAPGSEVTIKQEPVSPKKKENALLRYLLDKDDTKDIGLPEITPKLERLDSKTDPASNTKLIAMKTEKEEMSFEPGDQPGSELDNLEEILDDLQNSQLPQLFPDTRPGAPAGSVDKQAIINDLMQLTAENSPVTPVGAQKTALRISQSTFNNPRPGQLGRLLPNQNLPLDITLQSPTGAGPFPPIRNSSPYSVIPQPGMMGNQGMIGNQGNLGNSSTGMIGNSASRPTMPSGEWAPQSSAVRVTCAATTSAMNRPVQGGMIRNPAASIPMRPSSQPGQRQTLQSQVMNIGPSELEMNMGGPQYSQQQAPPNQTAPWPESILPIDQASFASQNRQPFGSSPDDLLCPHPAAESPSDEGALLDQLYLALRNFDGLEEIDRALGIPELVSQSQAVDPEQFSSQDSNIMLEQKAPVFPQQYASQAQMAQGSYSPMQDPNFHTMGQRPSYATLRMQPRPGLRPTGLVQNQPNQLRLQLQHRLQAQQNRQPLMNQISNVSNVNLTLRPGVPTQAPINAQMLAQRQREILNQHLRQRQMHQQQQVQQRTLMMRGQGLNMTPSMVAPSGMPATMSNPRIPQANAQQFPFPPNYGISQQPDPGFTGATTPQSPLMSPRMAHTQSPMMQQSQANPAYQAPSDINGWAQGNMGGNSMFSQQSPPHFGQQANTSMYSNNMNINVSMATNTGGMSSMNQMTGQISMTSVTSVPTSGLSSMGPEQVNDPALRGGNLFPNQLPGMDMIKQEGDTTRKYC
NR5A2 inv ag = NR5A2 inverse agonism in reporter assay | HEK293T StAR-luciferase reporter, LRH-1 transfected, 24 h | inhibition, % at 3.6 µM | 360,000 compounds, 0.13% hits;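 active = inhibition above the mean inhibition of all tested compounds plus 3 SD, cut at about 73% in these data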
NCOA3 inh = inhibitors of human steroid receptor coactivator 3 (SRC3). inhibition, % at 3.6 µM. AID 588352. HEK293 GAL4-SRC3 luciferase reporter, luminescence. 360,000 compounds, 0.17% hits. Q9Y6Q9;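 active = inhibition above a per-campaign cutoff, the mean of all compounds plus 3 SD, cut at about 60% in these data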;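 also: higher means less SRC3-driven luciferase light from the GAL4 reporter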
GalR3 antag = blocks the human galanin receptor 3; O60755; HEK293 GalR3-CNG cAMP membrane potential fluorescence; galR3 body fused to GalR1 C-terminus; inhibition, % at 3 µM; 360,000 compounds, 0.44% hits;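 active = inhibition above the screen-wide average plus 3 SD, cut at about 13% in these data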;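 also: forskolin and galanin both at EC90 stimulate the cells; cAMP rise reported by CNG channel membrane potential dye signal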
GalR3 conf = GalR3 (human) antagonism, confirmation; shares compounds with GalR3 antag; HEK293 GalR3 CNG cAMP biosensor, membrane potential fluorescence; galR3 fused to GalR1 carboxy tail; challenged with forskolin and galanin at EC90; inhibition, % at 3 µM; 1,600 compounds, 59% hits; AID 652245;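 active = inhibition above the primary screen's cutoff, the mean inhibition of all screened compounds plus 3 SD, cut at about 13% in these data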
CNG parental = parental cell agonism counter-screen for GalR3 antagonists | activation, % at 3 µM | 1,600 compounds, 10% hits | shares compounds with GalR3 antag | HEK293-CNG parental cells, cAMP membrane potential fluorescence; normalised: DMSO wells 0%, forskolin wells 100% | AID 652268; in the data active = activation above about 1.3%
Gal4-VP16 ctr = counter-screen for COUP-TFII antagonists: inhibitors of VP16; shares compounds with NR2F2 inh; HEK293 Gal4-VP16 luciferase reporter, luminescence; inhibition, % at 8.5 µM; 2,500 compounds, 25% hits; in the data active = inhibition above about 13%
NR2F2 inh conf = confirmation of human COUP-TFII (NR2F2) inhibitors. 2,500 compounds, 45% hits. HEK293 NGFI-A luciferase reporter, luminescence. shares compounds with NR2F2 inh. inhibition, % at 8.5 µM. AID 687008;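 active = mean inhibition over three repeats above a set limit taken from the earlier primary screen, cut at about 38% in these data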
Each line names hits and unclear results; the compound was inactive in the other large screens (follow-up assays come after a bar, where shown). In the library only some 1.1% were active in any assay of this set; here they are far more common.

Cc1ccc(C)c(N2CCN(C(=O)CCS(=O)(=O)c3ccc4c(c3)NC(=O)CO4)CC2)c1	NR2F2 inh 42.5 | Gal4-VP16 ctr inactive | NR2F2 inh conf inactive
c1ccc(-c2ccc(C3=Nn4c(nnc4-c4cccs4)SC3)cc2)cc1	GalR3 antag 16.3 | GalR3 conf 45.7 | CNG parental 1.8
COCC(C)n1c(-c2ccc3c(c2)NC(=O)CO3)csc1=Nc1ccc(OC(F)F)cc1 (stereo unspecified)	NR2F2 inh 48, GalR3 antag 31 | GalR3 conf 92 | CNG parental inactive | Gal4-VP16 ctr 16 | NR2F2 inh conf 56
COc1cc2c(cc1OC)-c1cc(Nc3ccccc3C)nc(=O)n1CC2	GalR3 antag 46 | GalR3 conf 53 | CNG parental inactive
Cc1ccc(NC(=O)c2ccc(CN3CCc4ccccc4C3)cc2)cc1	GalR3 antag 27.1 | GalR3 conf 103.6 | CNG parental inactive
COc1ccc(OCc2cc(C(=O)N3CCCC(CO)C3)no2)c2ccccc12 (stereo unspecified)	none
O=C(NCc1ccccc1)c1cc[n+](CC(=O)c2cccs2)cc1	GalR3 antag 13 | GalR3 conf inactive | CNG parental inactive
COc1ccc(CNS(=O)(=O)/C=C/c2ccc(OC)cc2CNC(=O)OC(C)(C)C)cc1	none (no result: SRC1 inh, NR5A2 inv ag, NCOA3 inh, GalR3 antag)
COc1ccc(CCNc2c(C)c(C)nc3ncnn23)cc1	NR2F2 inh 65.6, GalR3 antag 90.4 | GalR3 conf 89.9 | CNG parental inactive | Gal4-VP16 ctr inactive | NR2F2 inh conf 52.0
COC(=O)C1=CN(c2ccc(C(C)(C)C)cc2)C(N)=C(C#N)C1c1ccc(OC)cc1 (stereo unspecified)	none (no result: SRC1 inh, NCOA3 inh)
Cc1nc2ccc(NC(=O)c3cc(S(=O)(=O)N(C)c4ccccc4)ccc3Cl)cc2s1	NR2F2 inh 77.8, GalR3 antag 77.9 | GalR3 conf 111.9 | CNG parental inactive | Gal4-VP16 ctr inactive | NR2F2 inh conf 69.4
COc1ccc(CCN2C(=O)CSC2=Nc2ccc(C(C)C)cc2)cc1OC	NR2F2 inh 63.6, GalR3 antag 83.5 | GalR3 conf 96.3 | CNG parental inactive | Gal4-VP16 ctr 14.5 | NR2F2 inh conf 61.6
Oc1ccc2ccccc2c1CN1CCCCC1	NR2F2 inh 45, GalR3 antag 14 | GalR3 conf 17 | CNG parental inactive | Gal4-VP16 ctr inactive | NR2F2 inh conf inactive
Cc1csc2ncnc(N3CCN(C(=S)Nc4ccc(C(F)(F)F)cc4)CC3)c12	GalR3 antag 67.0 | GalR3 conf 93.2 | CNG parental 1.8
COc1ccc(C2=Nn3c(nnc3-c3ccccc3OC)SC2)cc1OC	GalR3 antag 38.3 | GalR3 conf 46.0 | CNG parental 1.5
CC1(C)C(=O)Nc2ccccc2N1C(=O)COC(=O)c1cc(S(C)(=O)=O)ccc1Cl	none
COc1ccc(CCNC(=O)Cn2nc(C)c3c(C)n(-c4ccccc4)nc3c2=O)c(OC)c1	none
CCc1cc2c(nc1CC)CCCN2S(=O)(=O)c1ccccc1C	none (no result: SRC1 inh, NR5A2 inv ag, NCOA3 inh)
CCc1ccc(OC)c(S(=O)(=O)Nc2ccc(Cc3ccncc3)cc2)c1	NR2F2 inh 64, GalR3 antag 46 | GalR3 conf inactive | CNG parental inactive | Gal4-VP16 ctr inactive | NR2F2 inh conf inactive
CCO[C@@H]1OC(C(=O)NCc2ccccc2)=C[C@H](C2CC2)[C@H]1CCCO	none (no result: GalR3 antag) | GalR3 conf inactive | CNG parental inactive
Cc1cc(OCC(=O)NC2CC(C)(C)NC(C)(C)C2)c2c(C)cc(=O)oc2c1	none (no result: GalR3 antag) | GalR3 conf inactive | CNG parental inactive
O=C1CCc2cc(S(=O)(=O)N3CCN(Cc4cccc5c4OCO5)CC3)ccc2N1	none (no result: SRC1 inh, NR5A2 inv ag, NCOA3 inh, GalR3 antag)
COc1ccc(CCC[C@@H](CCC(=O)N(c2ccccc2)c2ccccc2)CCc2ccccc2)cc1	none (no result: SRC1 inh, NR5A2 inv ag, NCOA3 inh, GalR3 antag)
CN(C)c1ccc(CC(=O)N2CCCCC2c2cc(C(=O)Nc3ccccc3)no2)cc1 (stereo unspecified)	none
COc1ccc(CNS(=O)(=O)/C=C/c2ccc(F)cc2CNC(=O)OC(C)(C)C)cc1	none (no result: SRC1 inh, NR5A2 inv ag, NCOA3 inh, GalR3 antag)
O=C(Nc1ccncc1)c1ccc(Cl)c(S(=O)(=O)N2CCCC2)c1	NR2F2 inh 46 | Gal4-VP16 ctr inactive | NR2F2 inh conf inactive
CC(=O)Nc1ccc(/C=C/COC(C)=O)cc1C	none (no result: SRC1 inh, NCOA2 inhibitor, NR5A2 inv ag, NCOA3 inh, GalR3 antag)
CN(C)Cc1c(C(C)(C)O)[nH]c2ccccc12	none (no result: SRC1 inh, NR5A2 inv ag, NCOA3 inh)
Cc1cc(C)cc(OCC(O)CN2CCC(CN3C(=O)c4cccc5cccc(c45)C3=O)CC2)c1 (stereo unspecified)	NR2F2 inh 72.9, GalR3 antag 28.5 | GalR3 conf 20.5 | CNG parental 8.2 | Gal4-VP16 ctr inactive | NR2F2 inh conf 39.9
COc1ccc(/C=C/C(=O)O)cc1S(=O)(=O)N1CCc2ccccc2C1	none (no result: GalR3 antag) | GalR3 conf inactive | CNG parental inactive
CN1C(=O)C(C)(C)c2cc(S(=O)(=O)N3CCCC(C(=O)Nc4ccc(Cl)cc4)C3)ccc21 (stereo unspecified)	GalR3 antag 17.8 | GalR3 conf 25.2 | CNG parental inactive
O=C(COC(=O)c1ccc2ccccc2n1)Nc1cccc(S(=O)(=O)NC2=NCCCCC2)c1	none
CCOc1ccc(Br)cc1/C(C)=N\NC1=NCCN1	NR2F2 inh 44.6, GalR3 antag 65.2 | GalR3 conf 79.6 | CNG parental 4.9 | Gal4-VP16 ctr inactive | NR2F2 inh conf inactive
CCOC(=O)c1sc(-c2ccc(C)cc2)c(C#N)c1C	none
COC(=O)C[C@H]1CC[C@H]2[C@H](COc3ccc(NC(=O)c4cccs4)cc3C(=O)N2C)O1	none (no result: SRC1 inh, NR5A2 inv ag, NCOA3 inh, GalR3 antag)
CC(C)Nc1ccc(Nc2ccnc3cc4ccccc4cc23)cc1	none
O=C(N[C@H](Cc1ccccc1)C(=O)NCc1ccc(OC(F)(F)F)cc1)[C@H]1O[C@@H](n2ccc(=O)[nH]c2=O)[C@H](O)[C@@H]1O	none (no result: SRC1 inh, NR5A2 inv ag, NCOA3 inh)
